Bioassay records: PubChem, National Center for Advancing Translational Sciences (NCATS)
USP2a inh – qHTS Assay for Inhibitors of Ubiquitin-specific Protease USP2a Using CHOP2 as the Reporter; Ubiquitin carboxyl-terminal hydrolase 2 (Homo sapiens), O75604; Potency, µM (highest dose often 38.3 µM), most hits filed as inhibitors; 330,000 tested, 0.01% active; USP2 core, Ub-CHOP2 coupled fluorogenic reporter, 485/531; AID 463254, 2010
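USP2 core (10nM final) preincubated 30min RT with compound in 20mM Tris-HCl pH 8.0, 2mM CaCl2, 2mM beta-mercaptoethanol, 0.05% CHAPS; 25nM Ub-CHOP2 plus 25nM reporter substrate added, fluorescence (Ex485/Em531) read after 60min.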
Eya2 phos inh – qHTS Assay for Inhibitors of the Phosphatase Activity of Eya2; Protein phosphatase EYA2 (Homo sapiens), O00167; recombinant Eya2, OMFP fluorescence dephosphorylation (OMFP is methylfluorescein phosphate); Potency, µM (doses to about 76.9 µM), usual class: inhibitors; 330,000 tested, 0.006% active
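Eya2 (0.2 uM) preincubated 10 min at ambient with compound, then OMFP substrate added at 50 uM; 10 min reaction in 50 mM HEPES pH 7.5, 50 mM NaCl, 5 uM MgCl2, 0.05% BSA, 1 mM DTT. Fluorescence read at Ex 485/Em 525 nm.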
GALK inhibitor – qHTS Assay for Inhibitors of Human Galactokinase (GALK). P51570. Purified GALK, Kinase-Glo residual ATP luminescence. Potency, µM (titrated, usually from 57.5 µM), most hits filed as inhibitors. 270,000 tested, 0.007% active. AID 1868, 2009
Target sequence (P51570 whole entry, looked up): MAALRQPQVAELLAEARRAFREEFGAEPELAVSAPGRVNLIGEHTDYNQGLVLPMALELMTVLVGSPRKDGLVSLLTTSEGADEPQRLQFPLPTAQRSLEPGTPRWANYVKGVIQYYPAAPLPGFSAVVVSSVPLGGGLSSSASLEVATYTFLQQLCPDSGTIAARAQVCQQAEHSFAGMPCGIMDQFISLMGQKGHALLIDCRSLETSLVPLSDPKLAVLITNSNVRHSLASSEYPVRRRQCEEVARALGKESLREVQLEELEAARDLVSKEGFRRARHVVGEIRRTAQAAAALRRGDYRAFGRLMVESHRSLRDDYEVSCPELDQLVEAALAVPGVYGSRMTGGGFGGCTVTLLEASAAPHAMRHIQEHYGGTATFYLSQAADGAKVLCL
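Galactose (100 uM) and ATP (35 uM) were turned over by 5 nM GALK for 1 h at RT. Kinase-Glo Plus then converted the remaining ATP into a luminescent signal.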
D1 agonist – Allosteric Agonists of the Human D1 Dopamine Receptor: qHTS. HEK293 T-REx D1 cells, calcium flux, agonist mode. D(1A) dopamine receptor (Homo sapiens), P21728. activation, % at 2 µM. 360,000 tested, 1% active; in the data active = activation above about 30%
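Tetracycline-induced HEK293 TREx D1 cells, force-coupled to calcium signalling, were dye-loaded with a no-wash calcium kit. Compound was pin-added after a 10 s baseline. Fluorescence was read kinetically at 1 cycle/s for 180 s, with calcium rises flagged as agonism.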
D1 PAM – Potentiators of Human D1 Dopamine Receptor: qHTS; AID 504651, 2011; potentiation, % at 10 µM; 360,000 tested, 0.036% active; D(1A) dopamine receptor (Homo sapiens), P21728; HEK293 TREx D1 cells, calcium flux, dopamine EC20 potentiation; in the data active = potentiation above about 30%
D1 antag – Antagonist of Human D 1 Dopamine Receptor: qHTS. D(1A) dopamine receptor (Homo sapiens), P21728. HEK293 TREx D1 cells, calcium flux, dopamine EC80; active compounds read low. activity change, negative = inhibition, % at 10 µM. 360,000 tested, 3.2% active. AID 504652, 2011; in the data active = activity change below about -30%
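Tetracycline-induced HEK293 T-REx cells with force-coupled D1 receptor were loaded with a no-wash calcium dye. Compound was added after a 10 s baseline and read kinetically for 180 s; EC80 dopamine was then added and calcium flux followed another 180 s.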
A number is an active result; n = inactive; u = inconclusive; x = no result shown. Rows were chosen to be rich in hits. Some 3.9% of all compounds tested hit in one or more screens of this group. Unless noted, calls follow the shape of the dose curve; as a rule, active = well fitted inhibition curve with a large enough effect; inconclusive = small, poorly fitted or top-dose-only effect, or effect the other way; inactive = flat fitted curve, though single readings scatter.

SMILES	USP2a inh	Eya2 phos inh	GALK inhibitor	D1 agonist	D1 PAM	D1 antag
COc1cc(C)ccc1OCCCCOc1ccccc1C(C)=O	n	n	n	n	n	-49.3
COc1ccc(S(=O)(=O)Nc2c(NC3CCCCC3)c3ccccc3oc2=O)cc1	n	n	n	n	n	-31.4
COc1ccc(NC(=O)CSc2oc(-c3ccco3)nc2S(=O)(=O)c2ccc(Br)cc2)c(OC)c1	x	x	x	n	n	n
O=S(=O)(Nc1ccc(S(=O)(=O)N2CCOCC2)cc1)c1ccc(Br)cc1	n	n	n	n	x	n
Cc1cccc(Cl)c1OCCN1CCCC1	n	n	n	n	n	-41
COc1ccccc1CNC(=O)CN1C(=O)CCn2nc(-c3ccccc3)cc21	x	x	x	n	n	n
CN1CCN(S(=O)(=O)c2ccc(SCCOc3ccc(Cl)cc3)nc2)CC1	n	n	x	n	n	-44
CCc1ccc(NC(=S)NCc2ccccc2)cc1	n	n	n	n	n	-37.8
Cc1ccc(CNC(=O)COc2cccc3c2OC(C)(C)C3)cc1	n	n	x	n	n	n
CCCC1N=C2c3ccccc3N=C(SCC(=O)NCCc3ccc(Cl)cc3)N2C1=O (stereo not drawn)	x	x	x	n	n	n
CN(CC(=O)Nc1ccc(Cl)cc1)C(=O)c1ccc(N2CCCC2=O)cc1	n	n	x	n	n	-39
CCCN1C=CC(=C/C=C(\C#N)C(=O)OCC)C=C1	u	u	n	33.5	n	n
O=C(Nc1ccccc1)c1cccc(S(=O)(=O)Nc2ccccn2)c1	n	n	n	n	n	n
C#CCOCCOCCOCCNc1nc(N2CCN(C(=O)CCCCCCCCCCNC(=O)[C@H]([C@@H](C)CC)n3cc(CCCCCN)nn3)CC2)nc(N2CCN(C(=O)CCCCCCCCCCNC(=O)[C@H](CO)n3cc(CCCCCN)nn3)CC2)n1	u	n	x	50	n	n
COc1ccccc1NC(=O)c1cc(Br)ccc1Cl	n	n	n	n	n	-35
Cc1nnc(N2CCCC(C(=O)Nc3cccc(C(F)(F)F)c3)C2)c2nn(-c3ccccc3)c(C)c12 (stereo not drawn)	x	x	x	n	n	n
S=C(NCc1ccncc1)Nc1cc(Cl)cc(Cl)c1	n	n	n	n	n	-31
COc1ccc(C(=O)c2cn(Cc3ccccc3F)c3ccc(F)cc3c2=O)cc1	x	x	x	n	n	n
COc1ccc(N(CC(=O)N/N=C/c2ccc(-c3ccc([N+](=O)[O-])cc3)o2)S(=O)(=O)c2ccc(C)cc2)cc1Cl	n	n	n	n	n	n
CCc1ccc(-c2nc(CN3CCC(C(=O)N4CCN(c5ccccc5)CC4)CC3)c(C)o2)cc1	n	n	n	43	n	-35
O=C(NC(=S)NCc1nc2ccccc2[nH]1)c1ccc(F)cc1	n	n	n	n	n	-67.6
Cc1cc(OCC(=O)OCC(=O)c2ccc[nH]2)ccc1Cl	n	n	x	n	n	-34
COc1ccc(CN2CCCN(CC(=O)Nc3cc(C)ccc3C)S2(=O)=O)cc1	x	x	x	n	n	n
CCOc1ccc(-c2nc3c(c(SCC(=O)N4CCCCC4)n2)Cc2cccc(OC)c2O3)cc1	x	x	x	n	n	n
COc1ccc(NC(=O)c2cccn2-c2nnc(N3CCCCC3)s2)cc1	x	x	x	n	n	n
SMILES	USP2a inh	Eya2 phos inh	GALK inhibitor	D1 agonist	D1 PAM	D1 antag
Cn1cc(/C=C2\SC(=S)N(NC(=O)c3ccccc3Cl)C2=O)c2ccccc21	n	n	n	n	n	n
CCOc1c(CNCCSc2nnnn2C)cccc1OC	x	x	x	n	n	n
CCN(CC)C(=O)c1sc(NC(=O)c2cccc([N+](=O)[O-])c2)c(C#N)c1C	n	n	x	n	n	n
CCCCNC(=S)NCC(c1ccccc1)c1c[nH]c2ccccc12 (stereo not drawn)	n	n	n	n	n	n
Cn1c(NCc2c[nH]c3ccccc23)nc2ccccc21	n	n	n	n	n	n
CN(C(=O)CSc1nc2ccc(NC(=O)c3cccc(F)c3)cc2s1)c1ccccc1	x	x	x	n	n	n
CCOc1ccc(NC(=O)Cn2c(=O)n(Cc3ccc(C(=O)NCc4ccc5c(c4)OCO5)cc3)c(=O)c3ccccc32)cc1	x	x	x	n	n	n
CC(=O)Nc1ccc(S(=O)(=O)N2CCN=C2SCc2ccc([N+](=O)[O-])cc2)cc1	n	n	n	n	n	-65
O=[N+]([O-])c1ccc(OC/C=C2\Oc3ccc([N+](=O)[O-])cc3C2N2CCOCC2)cc1 (stereo not drawn)	n	n	n	n	n	-69
CCC(C)NC(=O)c1ccc2nc(CCc3ccccc3)oc2c1 (stereo not drawn)	x	x	x	n	n	n
O=C(NCc1ccccc1F)C1CCN(Cc2cc3ccccc3n2Cc2cccc(Cl)c2)CC1	x	x	x	n	n	n
Cc1ccc(CN(Cc2ccco2)C(=O)c2cccc(C)c2)cc1	x	x	x	n	n	n
CC(C)OP(=O)(c1ccc(N(C)C)cc1)C(Nc1ccccc1)c1cccnc1 (stereo not drawn)	n	n	x	n	n	-31
Cc1ccc(C)c(Sc2ccc(NC(=O)CCN3C(=O)NC4(CCCC4)C3=O)cc2)c1	n	n	x	n	n	-33
N#CC1=C(N)SC(C(=O)c2ccccc2)C1c1cccs1 (stereo not drawn)	n	n	n	n	n	n
COc1ccc(Cl)cc1S(=O)(=O)N1CCN(S(=O)(=O)c2ccc3c(c2)OCCO3)CC1	x	x	x	n	n	n
CC(=Nc1ccc(O)cc1)c1sc2ccccc2c1O	n	n	n	53	n	n
Cc1ccc(NC(=O)Cn2nnc(C(=O)NCCc3ccccc3)c2N)cc1	x	x	x	n	n	n
COc1ccc(C(=O)N(Cc2cc(OC)c(OC)c(OC)c2)CC2CCCO2)cc1 (stereo not drawn)	x	x	x	n	n	n
CCOc1ccc(C2=C/C(=C/c3cccnc3)C(=O)O2)cc1	n	n	n	65	n	n
CCc1ccccc1NC(=O)N1CCN(c2nnc(C)c3c(C)n(-c4ccccc4)nc23)CC1	x	x	x	n	n	n
CCCOc1ccc(NC(=O)CC2C(=O)N(c3ccc(C)cc3)C(=O)N2C(C)C)cc1 (stereo not drawn)	x	x	x	n	n	n
CC(=O)c1cc(CN2CCCCC2)cc(OC(C)C)c1	n	n	x	n	n	-44.6
Cc1ccc(-n2ncc3c(N4CCCCCC4)ncnc32)cc1C	x	x	x	n	n	n
Fc1ccc([C@@H]2CCNC[C@H]2COc2ccc3c(c2)OCO3)cc1	n	n	n	59.0	n	-36.6
CCCCN(C)CCNC(=O)C1CCN(c2nc3ccc(CC)cc3s2)CC1	x	x	x	65	n	-55
C(=C\c1ccco1)/C1=NN(c2ccccc2)C(c2ccco2)C1 (stereo not drawn)	n	n	n	44.6	n	n
CCOC(=O)c1cnc2ccccc2c1NCc1ccco1	n	n	n	n	n	-39.2
